Screening results as filed in PubChem BioAssay.
Most compounds without a hit are left out; they make up all but 8.3% or so of the library.
MARV entry inh: blocks Marburg virus binding to or entry into cells. Marburg virus pseudotyped entry inhibition, cell reporter. 300,000 tested, 1.8% active. AID 540276. Potency, µM (highest dose often 37.8 µM), most hits filed as inhibitors; calls by dose curve; tested in HEK293 cells
Giardia FBPA inh: inhibitors of Giardia lamblia fructose-1,6-bisphosphate aldolase; purified Giardia FBPA; Potency, µM (doses to about 59.6 µM), most hits filed as inhibitors; 290,000 tested, 0.71% active; A8B2U2; note: nearly all actives have a fitted effect of over 55% in size
Target sequence (A8B2U2 whole entry, looked up): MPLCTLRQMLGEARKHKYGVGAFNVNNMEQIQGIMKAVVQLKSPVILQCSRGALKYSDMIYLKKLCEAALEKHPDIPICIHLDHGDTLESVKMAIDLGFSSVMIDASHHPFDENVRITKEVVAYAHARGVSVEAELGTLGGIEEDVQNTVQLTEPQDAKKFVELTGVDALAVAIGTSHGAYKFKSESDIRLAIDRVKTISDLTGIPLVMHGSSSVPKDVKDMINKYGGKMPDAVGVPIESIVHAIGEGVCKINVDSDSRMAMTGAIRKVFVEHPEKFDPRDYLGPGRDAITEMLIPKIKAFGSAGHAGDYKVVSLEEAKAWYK
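Giardia FBPA (40 nM reagent) was preincubated 10 min at RT with compound (up to 57.5 uM final), then substrate plus GAPDH/TPI/NAD/arsenate coupling system with diaphorase/resazurin was added; resorufin fluorescence (525/598 nm) was read after 20 min.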
Lassa entry inh: inhibitors of Lassa virus binding or cell entry; Lassa virus pseudotype entry inhibition, cell reporter; Potency, µM (titrated, usually from 37.9 µM), most hits filed as inhibitors; 300,000 tested, 1.2% active; AID 540256; calls by dose curve; tested in HEK293 cells; note: nearly all actives have a fitted effect of over 50% in size
FMDV inh: foot and mouth disease virus antiviral activity | FMDV antiviral cell-based qHTS | Potency, µM (top dose mostly 57.9 µM), hits mostly inhibitors | AID 1159524 | 410,000 tested, 1.2% active; calls by dose curve; tested in HEK293T cells; note: read-out not given here; nearly all actives have a fitted effect of over 45% in size
HCMV inh: inhibitors of human cytomegalovirus; HFF cells, HCMV-luciferase reporter, 72 h; active compounds read low; activity change, negative = inhibition, % at 57.5 µM; 410,000 tested, 4.5% active; AID 1259415; in the data active = activity change below about -60%; inconclusive = no clear call, values can overlap the other calls; inactive = above about -39%
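Cell-based, HFFs, 1000 cells/well, 16 h 37C; cpds in DMSO + HCMV-luc, MOI 1 PFU/cell; 72 h 37C; OneGlo luminescence after 5 min RT; norm. to buffer vs Salinomycin 10uM.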
HCV inh: inhibitors of hepatitis C virus infection | AID 651820 | Potency, µM (titrated, usually from 41.8 µM), most hits filed as inhibitors | Huh7.5.1 HCVcc-Cre infection, luciferase reporter, 44 h | 340,000 tested, 3.4% active
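Reporter virus HCVcc-Cre (~0.5 moi) infects cells exposed to compound; seeding density 1,000 cells/well with 4 h settling beforehand. Luminescence, 15 sec read, taken 44 h post-infection following a 15 min RT substrate incubation.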
Large screens that a line does not name were inactive. Unless noted, calls come from the whole dose curve; as a rule, active = well fitted curve in the direction sought with a large enough effect; inconclusive = small, poorly fitted or top-dose-only effect, or another doubt; inactive = no such curve, though single readings can be large; an effect the other way counts as inactive or inconclusive.

CN(C(=O)CSc1nc2ccc(NC(=O)c3ccccc3F)cc2s1)c1ccccc1	MARV entry inh inconclusive, Lassa entry inh inconclusive, FMDV inh 40µM (no result: Giardia FBPA inh, HCV inh)
COc1cccc(NC(=O)CCNS(=O)(=O)c2ccc3c(c2)CC(C)N3C(=O)C2CC2)c1 (centres undefined)	HCMV inh -70.8 (no result: MARV entry inh, Lassa entry inh)
Cc1cc(NC(=O)NC(=O)c2ccccc2NC(=O)CN(C)C)ccc1Oc1ncc(Br)cn1	MARV entry inh inconclusive, Lassa entry inh inconclusive, HCV inh inconclusive (no result: Giardia FBPA inh)
COCCn1c(CN(C)Cc2ccccc2)nc2c1c(=O)n(C)c(=O)n2C	HCV inh inconclusive (no result: MARV entry inh, Lassa entry inh)
N#CCC(=O)N/N=C/c1c(-c2ccccc2)n(-c2ccccc2)c2ccccc12	MARV entry inh inconclusive, Lassa entry inh inconclusive, FMDV inh inconclusive, HCV inh 14µM
CCOc1cc(CNCc2cc(OC)cc(OC)c2)ccc1OC	MARV entry inh inconclusive, Lassa entry inh inconclusive, FMDV inh inconclusive, HCV inh 0.56µM
CC=C(C)[C@H](O)C[Si](C)(C)c1ccccc1	none (no result: Giardia FBPA inh, Lassa entry inh, FMDV inh, HCMV inh, HCV inh)
CCN(CC)CCNc1ccc(CO)c2oc3cc(Cl)ccc3c(=O)c12	none (no result: MARV entry inh, Giardia FBPA inh, Lassa entry inh, HCV inh)
Cc1cc(C(=O)COC(=O)c2cccc(NS(C)(=O)=O)c2)c(C)n1CC1CCCO1 (centres undefined)	MARV entry inh 5.62µM, Lassa entry inh 10µM, FMDV inh 11.2µM, HCV inh inconclusive (no result: Giardia FBPA inh)
COc1cc(/C=N/NC(N)=O)cc(Br)c1OCc1ccccc1C	none
CC[n+]1c(C)sc2c3ccsc3ccc21	Lassa entry inh inconclusive
O=C(c1ccc(Cl)cc1)c1c[nH]c(C(=O)NNc2ccccc2)c1	MARV entry inh inconclusive, Lassa entry inh 14µM, HCV inh inconclusive
CN1CCCN(C(=O)[C@@H]2C[C@@H](Sc3nc4ccccc4[nH]3)CN2Cc2ccc(OC(F)(F)F)cc2)CC1	none (no result: MARV entry inh, Giardia FBPA inh, Lassa entry inh, HCMV inh, HCV inh)
CC1=C(C(=O)OC2CCCCC2)C(c2ccccc2)NC(=O)N1 (centres undefined)	MARV entry inh inconclusive, Lassa entry inh inconclusive, HCV inh 10µM
C=CCNC(=S)/N=c1/ccccn1C	Giardia FBPA inh inconclusive, HCMV inh -98
CC1CCCN(CCCNC(=O)c2cc3c(s2)-c2ccccc2OC3)C1 (centres undefined)	MARV entry inh 3.2µM, Lassa entry inh inconclusive, HCMV inh -67, HCV inh 11µM
CCOc1cc(N2CCOCC2)c(OCC)cc1NC(=O)Cc1ccccc1OC	Giardia FBPA inh inconclusive, HCMV inh -61
O=C1C=C[C@@H](O)[C@H]2[C@@H]3C(=O)N(C[C@@H]4CCCO4)C(=O)[C@@H]3CC[C@H]12	none (no result: MARV entry inh, Lassa entry inh, FMDV inh, HCMV inh, HCV inh)
Cc1ccccc1[C@]1(C)ON(c2ccccc2C(F)(F)F)C1=O	none (no result: MARV entry inh, Giardia FBPA inh, Lassa entry inh, FMDV inh, HCMV inh)
Cc1ccc(S(=O)(=O)C(CNC(=O)C(=O)NCCc2ccc(Cl)cc2)c2ccco2)cc1 (centres undefined)	none (no result: MARV entry inh, Giardia FBPA inh, HCV inh)
COC(=O)c1c(-c2ccc(SC)cc2)sc2ccc(OC)cc12	none (no result: MARV entry inh, Giardia FBPA inh, Lassa entry inh)
CC1CC=CC2C1C(=O)N(Cc1ccccc1)C2c1ccoc1 (centres undefined)	none (no result: MARV entry inh, Lassa entry inh, FMDV inh, HCMV inh, HCV inh)
CCS(=O)(=O)N1CC(=O)N(c2cccc(C)c2C)C(C)(C(=O)NC2CCCCC2)C1 (centres undefined)	none (no result: MARV entry inh, Giardia FBPA inh, HCV inh)
COc1ccc(-n2ccnc2SCC(=O)Nc2ccc3c(c2)OCO3)cc1	HCMV inh -74 (no result: MARV entry inh, Giardia FBPA inh, HCV inh)
NCCC[C@H](N)CC(=O)N[C@H]1CNC(=O)[C@@H]([C@@H]2C[C@H](O)N=C(N)N2)NC(=O)/C(=C/NC(N)=O)NC(=O)[C@@H](CO)NC(=O)[C@@H](CO)NC1=O	none (no result: MARV entry inh, Lassa entry inh, FMDV inh, HCMV inh, HCV inh)
NS(=O)(=O)c1ccc(Sc2ccccn2)c([N+](=O)[O-])c1	none
COC(=O)c1ccccc1NC(=O)CN1CCc2ccccc2C1	none
COc1cc(/C=N/NC(N)=O)c(Br)cc1OCC(=O)Nc1ccccc1C	MARV entry inh 11µM, Lassa entry inh inconclusive
CN1CCN(c2ncc3ncc(=O)n(CCC#N)c3n2)CC1	none (no result: MARV entry inh, Lassa entry inh, HCMV inh, HCV inh)
CC(C)C(=O)N[C@H]1CCC2C3CC=C4C[C@@H](O)CC[C@]4(C)C3CC[C@@]21C (some centres undefined)	none (no result: Giardia FBPA inh)
CCOC(=O)c1ccc(NC(=O)c2cccc(S(=O)(=O)N3c4ccccc4CC3C)c2)s1 (centres undefined)	MARV entry inh inconclusive, Lassa entry inh inconclusive, FMDV inh inconclusive, HCMV inh -69, HCV inh inconclusive
